Fam108B inh: Fam108B inhibition, counter-screen for RBBP9 inhibitors; AID 1947; inhibition, % at 9.51 µM; recombinant Fam108B, FP-Rh probe fluorescence polarization; actives 0.33% (n = 300,000);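 active = inhibition above the screen mean inhibition plus 3 SD, computed separately per campaign, cut at about 18% in these data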;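 also: inhibitors lower polarization as less probe binds the enzyme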
PP5 inh: inhibitors of human protein phosphatase 5 (PP5); P53041; actives 0.18% (n = 320,000); purified PP5c, OMFP substrate fluorescence; AID 1987; inhibition, % at 6.7 µM;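 active = inhibition above the campaign's mean inhibition across all tested compounds plus 3 SD, cut at about 9.5% in these data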;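 also: 0% = DMSO only and 100% = 100 µM cantharidin control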
PP1 counter: blocks human PP1-alpha phosphatase, a PP5 counter-screen; inhibition, % at 6.7 µM; actives 0.9% (n = 320,000); purified PP1alpha, OMFP fluorescence; P62136;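 active = inhibition above the mean inhibition of all tested compounds plus 3 SD, computed separately for each screening campaign, cut at about 15% in these data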
LYPLA2 counter: blocks human lysophospholipase 2, a PME1 counter-screen; actives 0.38% (n = 320,000); recombinant LYPLA2, FP-Rh probe fluorescence polarization; inhibition, % at 5.9 µM; O95372;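 active = inhibition above the screen-wide mean plus 3 SD, limit set per campaign, cut at about 26% in these data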;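 also: 0% = LYPLA2 with DMSO and 100% = wells lacking LYPLA2 enzyme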
PME-1 inh: PME-1 (human) inhibition; AID 2130; actives 0.53% (n = 320,000); recombinant PME-1, FP-Rh probe fluorescence polarization; inhibition, % at 5.9 µM; Q9Y570;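 active = inhibition above the campaign mean of all compounds plus 3 SD, cut at about 26% in these data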;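 also: competitive labeling of PME-1 active site by serine hydrolase directed probe; 0% = PME-1 with DMSO and 100% = wells lacking PME-1 enzyme; inhibitors block probe labeling so polarization falls and inhibition rises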
Target sequence (Q9Y570 whole entry, looked up): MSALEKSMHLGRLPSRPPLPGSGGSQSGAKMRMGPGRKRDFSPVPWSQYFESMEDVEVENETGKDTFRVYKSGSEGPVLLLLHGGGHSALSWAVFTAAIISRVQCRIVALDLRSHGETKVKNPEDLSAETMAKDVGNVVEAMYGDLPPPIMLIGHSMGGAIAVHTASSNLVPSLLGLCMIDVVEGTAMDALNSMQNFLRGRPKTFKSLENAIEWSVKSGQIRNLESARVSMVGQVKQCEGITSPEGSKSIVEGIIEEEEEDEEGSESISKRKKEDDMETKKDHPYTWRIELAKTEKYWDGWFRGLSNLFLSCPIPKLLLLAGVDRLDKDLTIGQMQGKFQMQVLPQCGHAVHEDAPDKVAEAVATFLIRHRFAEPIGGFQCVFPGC
LYPLA1 counter: counter-screen for PME1 inhibitors: inhibitors of human LYPLA1; recombinant LYPLA1, FP-Rh probe fluorescence polarization; inhibition, % at 5.9 µM; actives 0.16% (n = 320,000);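 active = inhibition above the mean of all tested compounds plus 3 SD, set per campaign, cut at about 14% in these data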;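 also: inhibitors block serine hydrolase probe labeling of LYPLA1 so polarization falls; 0% = enzyme with DMSO and 100% = wells lacking LYPLA1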
Target sequence (O75608 whole entry, looked up): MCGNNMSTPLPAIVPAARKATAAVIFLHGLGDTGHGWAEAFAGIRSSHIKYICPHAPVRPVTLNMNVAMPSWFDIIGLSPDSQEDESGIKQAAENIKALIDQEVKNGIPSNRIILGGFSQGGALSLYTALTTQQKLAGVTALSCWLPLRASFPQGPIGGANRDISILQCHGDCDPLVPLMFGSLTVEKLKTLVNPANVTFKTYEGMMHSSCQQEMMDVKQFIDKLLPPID
* marks the source's active call; other numbers are inactive results; / = not tested or not shown. This is a sample that favours compounds with a hit; in the whole collection about 1.8% have one here.

SMILES | Fam108B inh | PP5 inh | PP1 counter | LYPLA2 counter | PME-1 inh | LYPLA1 counter
COc1ccc(NC(=O)C2CCCN(c3nn4c(=O)cc(C)nc4s3)C2)c(OC)c1 (stereo unspecified) | -4 | -3 | 1 | -10 | -8 | -1
Cc1ccc(C)c(COC(=O)c2cc(S(=O)(=O)N3CCCCC3)ccc2N2CCOCC2)c1 | -1 | 2 | -2 | 5 | -4 | -3
CCC(=O)NC(c1cccs1)c1cc([N+](=O)[O-])c2cccnc2c1O (stereo unspecified) | 10 | 3 | 12 | 4 | 27* | -1
COc1ccc(O[C@H]2C=C[C@@H](c3ccccc3)O[C@@H]2CO/N=C(\C)CCN2CCc3nc(-c4ccccc4)c(-c4ccccc4)cc3C2)cc1 | -2 | 2 | 19* | -2 | -4 | -1
COc1ccc(C(=O)NCC(=O)N2CCCC(C(F)(F)F)C2)cc1OC (stereo unspecified) | -2 | -3 | -6 | -2 | 0 | 1
CCN(CC(=O)Nc1cccc(S(=O)(=O)N2CCOCC2)c1)Cc1ccccc1 | 0 | -1 | -5 | -3 | 7 | 1
Cc1ccc(O)c(C(=O)c2cc(C(=O)NCCc3ccccc3)c(=O)n(CCc3ccccc3)c2)c1 | -15 | 4 | 17* | -17 | -27 | -15
CC1(C)C2CCC1(CS(=O)(=O)NCc1ccc(S(N)(=O)=O)cc1)C(=O)C2 (stereo unspecified) | 2 | 3 | 0 | 6 | -2 | 4
COc1cccc(NC(=O)C(C)Sc2nnc(C3CC3)n2C2CC2)c1 (stereo unspecified) | / | 1 | -3 | -3 | -1 | 1
COc1ccc(-n2c(C)cc(-c3cn4cccc(C)c4n3)c2C)cc1 | -4 | 1 | 15* | -4 | 3 | -2
Cc1cc2c(cc1S(=O)(=O)CCC(=O)NC1CCCCC1C)OCC(=O)N2 (stereo unspecified) | -5 | -3 | -1 | -4 | -1 | -9
Cc1cc(C)c2c3c(oc2n1)C(=O)N(c1cccc(Cl)c1)CC(=O)N3 | 1 | -2 | -4 | -2 | 1 | 0
CC1CN(C(=O)CCC(=O)NCCCN2CCN(Cc3ccccc3)CC2)c2cc(Cl)ccc2O1 (stereo unspecified) | 2 | -1 | 1 | 6 | 14 | -1
COc1ccc(Nc2ncnc3sc(-c4ccccc4)cc23)cc1 | 12 | 4 | 3 | 10 | 34* | -4
O=C(Nc1ncn[nH]1)c1ccc(Cl)c(S(=O)(=O)Nc2ccc(Cl)cc2)c1 | -1 | 2 | 17* | -7 | -1 | -1
CC(C)(C)OC(=O)NCCCCC1=CC2=CC(=O)C(C)(OC(=O)c3cnc4ccccc4n3)C(=O)C2=CO1 (stereo unspecified) | 12 | -1 | 6 | 20 | 18 | 17*
O=C(COc1ccccc1)Nc1nnc(-c2ccc(F)cc2)o1 | -4 | 1 | 11 | 1 | -3 | -3
CCOC(=O)c1c(CN(C)C)n(C)c2c(O)c(N=NC(N)=O)c3ccc(Br)cc3c12 | 8 | 9 | 17* | 11 | 11 | 2
O=C(Cn1cncc1-c1ccc([N+](=O)[O-])cc1)Nc1cccc2ccccc12 | -11 | -1 | 21* | -33 | -47 | -17
O=C(c1cccs1)N1CCC(c2nc3c(nnn3Cc3ccccc3Cl)c(=O)[nH]2)CC1 | -1 | 1 | 3 | 0 | 28* | 0
Cn1c(=O)c2c(nc(CN3CCN(C(c4ccccc4)c4ccccc4)CC3)n2CCCO)n(C)c1=O | -3 | 1 | -3 | -2 | 30* | -2
Cc1ccccc1C(=O)Nc1ccnn1C1CCN(C(=O)C2CCOC2)CC1 (stereo unspecified) | 0 | 1 | 2 | 2 | -1 | 1
O=C(NCc1cccnc1)C1CC(c2ccc(Cl)c(Cl)c2)=NO1 (stereo unspecified) | -2 | 2 | -4 | 4 | -1 | -3
COc1ccccc1N1CCN(Cc2ccc(O)c3ncccc23)CC1 | -1 | 2 | 15* | 2 | 10 | 2
O=C1N/C(=N/O)S/C1=C/c1cccc([N+](=O)[O-])c1 | 2 | 0 | -1 | -9 | 1 | -3
SMILES | Fam108B inh | PP5 inh | PP1 counter | LYPLA2 counter | PME-1 inh | LYPLA1 counter
Cc1cccc(CNc2ccc(C(CC(N)=O)NC(=O)Cc3cccc4ccccc34)cc2[N+](=O)[O-])c1 (stereo unspecified) | -7 | 2 | 17* | -11 | -11 | -8
Cc1ccc(-c2c(C(=O)N/N=C/c3c[nH]c4ccccc34)nnn2-c2nonc2N)cc1 | 8 | 4 | 1 | 7 | 27* | -8
O=[N+]([O-])c1cccc(-c2c(-c3ccccc3)ncc3ccc(F)cc23)c1 | / | 1 | -3 | -3 | 6 | -4
O=C1CCCC(=O)N1c1ccc(N2CCN(c3ccccc3)CC2)c([N+](=O)[O-])c1 | 2 | 2 | 0 | 6 | 3 | 1
N=c1c2c(-c3ccccc3)c(-c3ccccc3)n(Cc3ccco3)c2ncn1Cc1ccco1 | 5 | 3 | 16* | 5 | -3 | -2
O=C(Nc1cccc(S(=O)(=O)NC2=NCCCCC2)c1)c1cc(-c2ccco2)nc2ccccc12 | -22 | -1 | 17* | -18 | -12 | -12
O=C(CN1C2CCCC1CC(NC(=O)c1ccccc1)C2)Nc1ccccc1 (stereo unspecified) | 10 | 2 | -5 | 3 | -4 | -3
COc1ccc(Cl)cc1NC(=O)CN(C)C(=O)Cc1n[nH]c(=O)c2ccccc12 | 3 | -1 | -7 | 1 | -4 | 2
CCCn1nc(C(=O)NNC(=O)C2CSC3(C)CCC(=O)N23)c2ccccc2c1=O (stereo unspecified) | 0 | -3 | -10 | -3 | 1 | -1
CCOc1cc(/C=C2\C(=N)N3N=C(S(C)(=O)=O)SC3=NC2=O)ccc1OCCOc1cccc(OC)c1 | -7 | 2 | 12 | -11 | -6 | -17
Cc1cc(C)c2c(N)c(C(=O)Nc3ccccc3Br)sc2n1 | 0 | 2 | 10 | -3 | -2 | -1
Cc1cc(C2=NNC(=Nc3ccccc3)SC2)c(C)n1C | 1 | 0 | 16* | 0 | 4 | -2
COc1cccc(C(=O)Oc2ccc(/C=N/Nc3ccc(C(=O)O)cc3)cc2OC)c1 | 14 | 5 | 2 | 10 | 32* | -1
O=C(C1=C[C@@H](c2csc3ccccc23)C[C@@H](OCc2ccc(CO)cc2)O1)N1CCN(Cc2ccc3c(c2)OCO3)CC1 | -5 | 4 | 16* | -15 | -12 | -6
COC(=O)c1ccc(Sc2ccccc2NS(=O)(=O)c2ccc(C)cc2)nc1 | -3 | 1 | 4 | 6 | 29* | 7
N=c1c2c(-c3ccccc3)c(-c3ccccc3)n(Cc3ccccc3)c2ncn1CCCn1ccnc1 | 2 | 2 | 15* | -6 | 3 | -1
CC(=C/c1ccccc1)/C=N/NC(=O)c1nnn(-c2nonc2N)c1CN1CCC(C)CC1 | -6 | 5 | 9 | -7 | -7 | -5

From PubChem
